Bioassay records as filed in PubChem BioAssay.
Only some compounds are listed: those with a hit (about 3.1% of all), similar ones and a draw of the others.
MEKK3 PB1 HTS = raises or lowers MEK5 binding to the human MEKK3 PB1 domain; Q99759; bead-based flow cytometry, Alexa488-MEK5 binding to MEKK3; actives lie on both sides; 0 = blocked by unlabeled MEK5, 100 = vehicle; binding response (% of control), % at 10 µM; 1.4% of 290,000 active; AID 1529;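 active means binding response more than 3 SD above or below the average of its plate-row segment, actives on both sides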;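 further: Alexa488 bead fluorescence after subtracting the streptavidin-only scavenger bead signal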
Target sequence (Q99759 whole entry, looked up, the tested form may be a part): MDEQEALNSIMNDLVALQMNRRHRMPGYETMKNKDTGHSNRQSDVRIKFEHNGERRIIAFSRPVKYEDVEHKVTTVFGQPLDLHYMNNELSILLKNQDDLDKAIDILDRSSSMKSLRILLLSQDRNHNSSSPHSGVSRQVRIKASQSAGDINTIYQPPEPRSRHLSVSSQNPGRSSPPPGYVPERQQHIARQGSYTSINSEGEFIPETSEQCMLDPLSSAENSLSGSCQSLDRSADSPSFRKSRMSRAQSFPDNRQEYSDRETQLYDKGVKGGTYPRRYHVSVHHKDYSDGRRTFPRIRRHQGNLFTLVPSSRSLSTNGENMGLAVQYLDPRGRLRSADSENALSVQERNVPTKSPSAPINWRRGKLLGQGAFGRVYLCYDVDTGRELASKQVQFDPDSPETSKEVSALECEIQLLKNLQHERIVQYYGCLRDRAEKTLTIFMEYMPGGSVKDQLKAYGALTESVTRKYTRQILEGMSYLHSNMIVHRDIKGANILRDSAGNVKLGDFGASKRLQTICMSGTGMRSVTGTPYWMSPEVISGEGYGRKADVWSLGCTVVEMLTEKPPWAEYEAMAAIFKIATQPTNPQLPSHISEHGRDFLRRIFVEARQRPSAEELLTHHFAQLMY
PREPL inhibitor = human PREPL enzyme inhibition; Q4J6C6; recombinant PREPL, fluorescence polarization activity-based probe; inhibition, % at 5.96 µM; 0.68% of 320,000 active; AID 2751; in the data active means inhibition above about 43%;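 further: 0% = enzyme with DMSO and 100% = wells lacking enzyme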
UBC13 inh = inhibitors of human UBC13 polyubiquitin chain formation. 0.47% of 330,000 active. TR-FRET. P61088. inhibition, % at 20 µM; in the data active means inhibition above about 45%, passing the limit was not always enough
MEKK2wt PB1 HTS = raises or lowers MEK5 binding to wildtype human MEKK2 PB1 domain; bead flow cytometry, Alexa488-MEK5 binding to MEKK2 WT; actives lie on both sides; 1.1% of 290,000 active; binding response (% of control), % at 10 µM; in the data active means binding response below about 67% or above about 130%
MEKK2 mut-MEK5 = signal of MEK5 binding to mutant human MEKK2 PB1 domain | AID 1530 | percent response, % at 10 µM | bead flow cytometry, Alexa488-MEK5 binding to MEKK2 mutant | 0.35% of 290,000 active; in the data active means percent response above about 24%, passing the limit was not always enough
ATG4B inhibitor = blocks human ATG4B protease cleavage of LC3 substrate | 0.51% of 340,000 active | ATG4B cleavage of LC3-PLA2, NBD-HPC fluorescence, 1 h | AID 504462 | inhibition, % at 8.33 µM | Q9Y4P1; in the data active means inhibition above about 40%
MEKK2wt confirm = raises or lowers MEK5 binding to wildtype human MEKK2, retest; bead flow cytometry, Alexa488-MEK5 binding to MEKK2 WT; actives lie on both sides; 2.4% of 5,900 active; AID 1892; binding response (% of control), % at 10 µM; shares compounds with MEKK3 PB1 HTS; in the data active means binding response below about 16% or above about 210%; inactive means in between
MEKK2mut confirm = signal of MEK5 binding to mutant human MEKK2, retest | shares compounds with MEKK3 PB1 HTS | bead flow cytometry, Alexa488-MEK5 binding to MEKK2 mutant | percent response, % at 10 µM | 2% of 5,900 active | AID 1893; in the data active means percent response mostly above about 71%, no sharp cut-off; inactive means mostly below about 38%;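 further: higher means compound restores mutant binding toward wildtype level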
MEKK3 confirm = confirmation of inhibitors of MEK5 binding to human MEKK3. shares compounds with MEKK3 PB1 HTS. bead flow cytometry, Alexa488-MEK5 binding to MEKK3; hits give low values. binding response (% of control), % at 10 µM. 1.8% of 5,900 active;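 active means binding response below 72% of control, or above a set upper limit, though filed actives all read lower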;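 further: 100% = DMSO only wells and 0% = binding blocked by excess unlabeled MEK5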
Active calls of the source: *; / = no result shown; [ ] = remark or other dose.

SMILES	MEKK3 PB1 HTS	PREPL inhibitor	UBC13 inh	MEKK2wt PB1 HTS	MEKK2 mut-MEK5	ATG4B inhibitor	MEKK2wt confirm	MEKK2mut confirm	MEKK3 confirm
CCOC(=O)c1ccc(N2CN(CC)CNC2=S)cc1	130.0*	-7.0	9.5	107.0	1.0	11.5	105.0	1.0	103.0
CCCc1cc(C(=O)OCC(=O)N2CCN(c3ccc(OC)cc3)CC2)sc1C	/	18.8	11.0	/	/	-4.0	/	/	/
O=C(CNC(=O)c1ccccc1F)N/N=C/c1cccnc1	100.0	0.9	3.8	101.0	0.0	-3.0	/	/	/
CCN(CC)/C(=N\S(=O)(=O)c1ccc(F)cc1)c1ccccc1	108.0	-8.0	1.6	107.0	7.0	2.7	/	/	/
CCc1nnc(NC(=O)CCC(=O)NCCc2ccccc2)s1	102.0	-4.5	7.2	103.0	4.0	0.2	/	/	/
O=C(CCCO)NNc1c2ccccc2nc2ccccc12	105.0	3.5	-8.9	98.0	2.0	-0.9	/	/	/
Clc1ncnc2scc(-c3ccc(Br)cc3)c12	101.0	5.4	3.2	99.0	-2.0	5.3	/	/	/
COc1ccc([N+](=O)[O-])c(OC)c1C(=O)NC(=O)Nc1c(F)cc(F)cc1F	108.0	-2.6	-2.5	106.0	0.0	1.6	/	/	/
N#Cc1sc2nc(C3CC3)cc(-c3ccccc3)c2c1N	131.0*	11.1	21.0	100.0	0.0	15.3	104.0	2.0	103.0
CCC(C)NCC(=O)Nc1ccc(-c2nc3cc(NC(=O)CNC(C)CC)ccc3o2)cc1 (stereo unspecified)	114.0	-11.3	24.3	160.0*	34.0*	-5.0	156.0	29.0	108.0
CSc1nc(N2CCOCC2)c2c3c(sc2n1)CCCC3	114.0	14.0	0.8	123.0	19.0	37.4	/	/	/
CCCCn1c(NC(=O)c2ccccc2Cl)c(C#N)c2nc3ccccc3nc21	85.0	38.0	-23.0	76.0	-5.0	31.6	/	/	/
CN1/C(=C\C=Nc2cc(S(=O)(=O)N3CCOCC3)ccc2N2CCOCC2)C(C)(C)c2ccccc21	137.0*	-6.9	-4.5	111.0	0.0	-7.9	124.0	10.0	104.0
Brc1ccc(C2=Nc3cccc4cccc(c34)N2)o1	142.0*	17.1	-43.1	109.0	2.0	6.6	99.0	3.0	98.0
CSc1nc(Cl)cc(N(CCO)CCO)n1	103.0	6.6	4.8	105.0	25.0*	3.9	96.0	0.0	101.0
O=C(Nc1ccc(N2CCCC2)cc1)c1ccc(Br)cc1	105.0	40.0	1.9	151.0*	10.0	1.8	124.0	13.0	94.0
Cc1ccc(S(=O)(=O)N(C)C)cc1-n1c(SCC(=O)Nc2ccc(F)c(F)c2F)nc2ccccc2c1=O	148.0*	18.7	3.4	106.0	1.0	-3.5	97.0	-4.0	104.0
Fc1ccccc1CSc1nnc(-c2ccccc2)o1	102.0	10.6	-8.3	97.0	-1.0	29.1	/	/	/
CNc1ccc(Br)cc(C(=O)/C=C/c2ccc3c(c2)OCO3)c1=O	91.0	11.1	-27.6	66.0*[inhibitor]	-10.0	6.1	100.0	1.0	102.0
Cc1ccc2nc(-c3cccc(N)c3)[nH]c2c1	106.0	2.7	11.0	97.0	13.0	-8.5	/	/	/
c1ccc(-n2cnnc2SCc2cn3ccsc3n2)cc1	94.0	2.4	-4.4	94.0	-3.0	-9.1	/	/	/
CC1(C)CC(=O)c2cc(OCC(=O)NCCCN3CCN(c4ccc(F)cc4)CC3)ccc2O1	109.0	10.9	23.8	144.0*	20.0	-6.8	122.0	11.0	101.0
O=C1c2nccnc2C(=O)N1c1ccc(C(F)(F)F)cc1	105.0	22.5	-15.0	98.0	1.0	-3.5	/	/	/
CC(C)COC(=O)NC1c2ccccc2Oc2ccccc21	98.0	13.1	-11.8	100.0	-2.0	-4.9	/	/	/
O=C(C[n+]1cc(-c2ccccc2)n2c1CCC2)Nc1nc(-c2ccc(F)cc2)cs1	108.0	-33.2	17.3	181.0*	43.0	-15.4	172.0	36.0	103.0
SMILES	MEKK3 PB1 HTS	PREPL inhibitor	UBC13 inh	MEKK2wt PB1 HTS	MEKK2 mut-MEK5	ATG4B inhibitor	MEKK2wt confirm	MEKK2mut confirm	MEKK3 confirm
CCn1c(/N=C/c2ccccc2NS(=O)(=O)c2ccc(C)cc2)nc2ccccc21	137.0*	-4.4	/	104.0	0.0	28.4	100.0	1.0	104.0
CC[C@@]1(C(=O)OC)N[C@H](CN(C)C(=O)Nc2ccc(OC)cc2)[C@@H]2C(=O)N(C)C(=O)[C@@H]21	/	9.0	3.7	/	/	-0.6	/	/	/
Cc1nn(CC(=O)NCc2cc3ccccc3[nH]2)c(C)c1[N+](=O)[O-]	111.0	5.8	-14.1	113.0	0.0	3.4	/	/	/
COc1ccccc1-n1cnnc1SC(C)C(=O)Nc1ccc(NC(C)=O)cc1 (stereo unspecified)	96.0	1.2	0.3	56.0*[inhibitor]	-5.0	2.9	95.0	-5.0	97.0
CN(C)c1ccc(S(=O)(=O)NCC(=O)NCCC2=CCCCC2)cc1[N+](=O)[O-]	/	3.9	-9.9	/	/	-10.1	/	/	/
Cc1ccc(-c2cc(-c3ccccc3)no2)cc1	/	-1.5	4.1	/	/	8.4	/	/	/
COc1ccc(-c2cc(C(F)(F)F)c3c(n2)sc2c(O)cc(=O)[nH]c23)c(OC)c1	103.0	10.5	-26.7	88.0	-2.0	3.4	/	/	/
O=S(=O)(c1ccc2c(c1)OCCO2)N1CCN(c2cccc(Cl)c2)CC1	81.0*[inhibitor]	-102.0	-1.7	87.0	-17.0	4.8	98.0	-8.0	101.0
CC(Sc1ccc(Cl)cc1)C(=O)Nc1ccc2c(c1)OCO2 (stereo unspecified)	108.0	-7.0	2.7	96.0	2.0	-10.5	/	/	/
CCN1C(=O)/C(=C/C=C2\C=CN(CC)c3ccccc32)SC1=S	75.0*[inhibitor]	6.0	/	42.0*[inhibitor]	-6.0	5.9	90.0	-5.0	102.0
CCN(CC)S(=O)(=O)c1ccc(C(=O)Nc2cc(C)cc(C)c2)cc1	106.0	14.4	-9.8	107.0	6.0	-11.2	/	/	/
CCC(C)(C)c1ccc(OCCCC[n+]2cccc(C)c2)c(C(C)(C)CC)c1	107.0	/	/	191.0*	44.0	12.3	192.0	81.0*	111.0
c1ccc(Oc2ccccn2)cc1	/	/	/	/	/	3.3	/	/	/
